Results: PubChem BioAssay AID1259415 (National Center for Advancing Translational Sciences (NCATS), 2018)
The whole screen tested about 410,000 compounds, of which about 18,000 (4.4%) were called active. Another 7% or so got no clear call; they are omitted. Cut-off read from the data, not from the text of the source: active = activity change below about -60%; inconclusive = no clear call, values can overlap the other calls; inactive = above about -39%. This excerpt belongs to a sample that is enriched for actives.

Assay: qHTS Assay for inhibitors of the human cytomegalovirus (HCMV)
Settings: HFF cells, HCMV-luciferase reporter, 72 h; at 57.5 µM; hits give low values
Summary of the method: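 Steps: HFFs plated, 16 h 37C; compounds added; HCMV-luciferase added to MOI 1 PFU/cell; 72 h 37C; OneGlo reagent, 5 min room temperature; luminescence read, normalized to controls.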
% is set by controls: 0 for no effect and ±100 for the full control effect.

| SMILES | activity change, negative = inhibition |
| --- | --- |
| CCCN(CCC)CCNC(=O)c1ccc2c(c1)NC(=O)C(CS(=O)(=O)Cc1cccc(Br)c1)N2 (stereo not given) | -22.3% (inactive) |
| Cc1ccc(C(C)(C)C)c(OCCCCN2CCCC2)c1 | -65.6% (active) |
| CCc1ccccc1NC(=O)/C(=C/c1ccccc1)c1ccccc1 | -13.4% (inactive) |
| CC(=O)Nc1cccc(NC(=O)CSc2cn(CC(=O)N3CCCC3)c3ccccc23)c1 | -3.21% (inactive) |
| C#CCN(C[C@H]1[C@H](OC(=O)NC2CCCC2)[C@H](OC(=O)NC2CCCC2)C[C@H]2C(=O)N(c3ccccc3)C(=O)[C@@H]12)S(=O)(=O)c1ccc(C)cc1 | -6.21% (inactive) |
| CC(=O)c1cc(-c2ccccc2)[nH]c1N1CCCC1 | 30.4% (inactive) |
| Cc1ccc(-n2c(C)cc(C(=O)CSc3nnc4ccccn34)c2C)cc1 | -86.1% (active) |
| O=c1c2ccccc2ncn1CCc1ccncc1 | 16.6% (inactive) |
| CC(=O)c1ccc(S(=O)(=O)N2CCN(C(=O)/C=C/c3ccc4ccccc4n3)CC2)cc1 | -94.7% (active) |
| CCCCNC(=O)c1nc2cc(C)c(C)cc2nc1-c1ccc(OC)cc1 | 9.19% (inactive) |
| COc1cccc(C(O)Cc2nc3ccccc3n2C)c1OC (stereo not given) | 34.8% (inactive) |
| O=C(c1cncc(Br)c1)N1CCN(c2ccc([N+](=O)[O-])cc2)CC1 | 25.9% (inactive) |
| CCCN(CC(=O)Nc1ccccc1C)C(=O)c1ccc(OCC(=O)N2CCOCC2)c(OCC)c1 | 0.271% (inactive) |
| COc1ccc(N(C(=O)c2snc(C(N)=O)c2N)C(C(=O)NC2CCCC2)c2ccco2)cc1OC (stereo not given) | -8.05% (inactive) |
| CCC(C)CN1CCC(CO)(Cc2ccccc2Cl)CC1 (stereo not given) | -7.29% (inactive) |
| COCCN(C(=O)CCC(=O)Nc1nccs1)C(C(=O)NC(C)(C)C)c1ccc(Cl)cc1 (stereo not given) | -6.27% (inactive) |
| CCC(C)NC(=O)Cn1c(=O)n(-c2ccc(Cl)cc2)c(=O)c2c3c(sc21)CCCC3 (stereo not given) | 12.8% (inactive) |
| Cn1c(=O)c2c(SCC(=O)N3CCOCC3)nc(C3CC3)nc2n(C)c1=O | -3.56% (inactive) |
| Cc1cc(C)c(OCCN2CC(C)OC(C)C2)c(Br)c1 (stereo not given) | -20% (inactive) |
| CCc1ccccc1NC(=O)c1ccc2nc(CCc3ccccc3)oc2c1 | 30% (inactive) |
| CCCc1cc(=O)[nH]c(SCC(=O)N2C(C)CCCC2C)n1 (stereo not given) | 24.9% (inactive) |
| CCOc1ccc(C(CCc2ccccc2)NC(=O)c2ccc(OC)c(OC)c2)cc1OCC (stereo not given) | 37% (inactive) |
| Cn1cc(C(=O)c2ccc(Cl)cc2Cl)cc1C(=O)NN | -23.5% (inactive) |
| CN1CCN(Cc2c(O)ccc3c2oc(=O)c2ccccc23)CC1 | -78.7% (active) |
| COc1ccc(C2=NC3(CCCCC3)N(CC(=O)Nc3ccc(C(C)C)cc3)C2=O)cc1 | -14.7% (inactive) |
| O=C(NC1CC(=O)N(c2ccc(F)cc2)C1)C1CCCCC1 (stereo not given) | 31.9% (inactive) |
| Cc1nn(-c2ccccc2)c(-n2cccc2)c1C(=O)O | -33.7% (inactive) |
| COc1ccc2c(CNCCc3ccccc3C)c(C(=O)O)n(Cc3ccccc3C)c2c1 | -9.03% (inactive) |

| SMILES | activity change, negative = inhibition |
| --- | --- |
| O=c1[nH]c(=O)n(CCc2ccc(F)cc2)c(O)c1/C=N/N1CCCCC1 | -4.21% (inactive) |
| COc1ccc(CCn2c(O)c(C=NC3CC3)c(=O)[nH]c2=O)cc1OC | -4.78% (inactive) |
| O=C(Cn1cc(C(=O)c2cccs2)c2ccccc21)NCc1cccs1 | -5.26% (inactive) |
| Cc1ccc(O)c(NC(=S)NC(=O)COc2ccc(Br)cc2)c1 | -97.8% (active) |
| COCCCn1c(C(=O)NC2CCCCC2)cc2c(=O)n3cccc(C)c3nc21 | 1.95% (inactive) |
| CCOc1ccc(NC(=O)c2cn(C3CCCCC3)c(=O)c3c2c2ccccc2n3C)cc1 | -4.97% (inactive) |
| CCOCCCNC(=S)Nc1ccc2nc(N3CCN(CC)CC3)cc(C)c2c1 | -1.19% (inactive) |
| CC(NC(=O)c1cccc(S(=O)(=O)N2CCc3ccccc3C2)c1)c1ccco1 (stereo not given) | -21.6% (inactive) |
| COc1ccccc1OCCNc1cc(N2CCOCC2)ccc1[N+](=O)[O-] | 63.8% (inactive) |
| COc1ccc(/C=C/C(=O)Nc2c(C)nn(C)c2C)cc1COc1ccc(Br)cc1 | -35.2% (inactive) |
| Cc1ccc(S(=O)(=O)NC(C(=O)N2CCOCCOCCOCCOCC2)c2ccccc2)cc1 (stereo not given) | -14.3% (inactive) |
| Cc1cc(C)cc(NS(=O)(=O)c2ccc3[nH]cc(C(=O)N4CCCCC4)c(=O)c3c2)c1 | 1.5% (inactive) |
| CCCCCc1c(Cc2ccccc2)ncn1CCc1ccccc1OC | -93.7% (active) |
| c1ccc(Cn2nnc3c(NCC4CC4)ncnc32)cc1 | 30.2% (inactive) |
| Cc1cc(C)cc(NC(c2nnc(-c3cccc(F)c3)o2)c2ccc(F)cc2Cl)c1 (stereo not given) | -0.542% (inactive) |
| COc1cccc(CNCCc2c[nH]c3ccccc23)c1OCc1ccccc1F | -99.3% (active) |
| COc1ccc(-c2cc(-c3nc(-c4cc(OC)c(OC)c(OC)c4)no3)[nH]n2)c(OC)c1 | -68.8% (active) |
| COCC1CCCCN1C(=O)c1cc(COc2ccc(C)c(C)c2)on1 (stereo not given) | 50.2% (inactive) |
| NC1=CC(=O)C(=O)c2cccnc21 | -78.2% (active) |
| COc1ccc(-n2c(=O)c3sc4ccccc4c3n(CC(=O)Nc3cccc(C)c3)c2=O)cc1 | 11.4% (inactive) |
| CCOCCCNC(=O)c1c(NC(=O)Cc2coc3c(C)c(C)ccc23)sc2c1CCC2 | -19.7% (inactive) |
| O=C(c1cc(C(=O)N2CCN(c3ccc(F)cc3)CC2)cc([N+](=O)[O-])c1)N1CCN(c2ccc(F)cc2)CC1 | -66.2% (active) |
| O=C(Cn1nc(C(F)(F)F)c2c1CCC2)NCc1ccc(F)cc1 | -0.659% (inactive) |
| O=C(Nc1ccc2ccccc2c1)Nc1ccc2snnc2c1 | -97.2% (active) |
| O=C1NC(c2cc3c(cc2Cl)OCO3)Oc2ccccc21 (stereo not given) | 17.7% (inactive) |
| O=C(NC1CC(=O)N(c2ccccc2)C1)c1ccco1 (stereo not given) | 43.8% (inactive) |
| CC1Cc2cc(S(=O)(=O)CCC(=O)NCc3ccc(Cl)cc3)ccc2N1C(=O)C1CC1 (stereo not given) | 4.59% (inactive) |
